Screening data as filed in PubChem.
Hits are enriched below; roughly 11% of the tested compounds scored in any of these assays.
ALDH1A1 inh – qHTS Assay for Inhibitors of Aldehyde Dehydrogenase 1 (ALDH1A1) | Aldehyde dehydrogenase 1A1 (Homo sapiens), P00352 | Purified ALDH1A1, NADH fluorescence, propionaldehyde substrate | Potency, µM (titrated, usually from 75.3 µM), most hits filed as inhibitors | 7.3% of 220,000 active
JMJD2E inh – qHTS Assay for Inhibitors of Human Jumonji Domain Containing 2E (JMJD2E); Lysine-specific demethylase 4E (Homo sapiens), B2RXH2; JMJD2E catalytic domain, FDH-coupled NADH fluorescence (FDH is formaldehyde dehydrogenase); Potency, µM (titrated, usually from 57.1 µM), usual class: inhibitors; 1.6% of 230,000 active; further: nearly all actives have a fitted effect of over 50% in size
Target sequence (B2RXH2 1-337 limits assumed): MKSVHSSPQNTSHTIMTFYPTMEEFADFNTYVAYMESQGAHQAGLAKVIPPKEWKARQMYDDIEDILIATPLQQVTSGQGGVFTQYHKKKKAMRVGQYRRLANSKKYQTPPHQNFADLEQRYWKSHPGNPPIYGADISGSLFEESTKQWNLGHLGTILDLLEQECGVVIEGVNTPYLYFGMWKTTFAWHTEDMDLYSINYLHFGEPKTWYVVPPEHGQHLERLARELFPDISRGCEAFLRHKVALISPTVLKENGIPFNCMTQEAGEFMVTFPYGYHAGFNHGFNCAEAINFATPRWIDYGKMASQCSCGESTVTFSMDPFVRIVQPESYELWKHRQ
PNC assembly inh – High Content Assay for Compounds that inhibit the Assembly of the Perinucleolar Compartment. PC3M PTB-GFP, PNC prevalence imaging, 16 h; stronger effect = lower value. activity change (PNC), negative = inhibition, % at 10 µM. 3.1% of 140,000 active. AID 2417, 2010;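 active means readout at or below -70, meaning at least 70% loss of cells showing the perinucleolar compartment, a nuclear body marking cancer cells; inconclusive means readout between -30 and a set limit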
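Compounds are pinned in duplicate onto adhered PC3M cells stably expressing GFP-tagged PTB and incubated 16 h at 37 C. Cells are then fixed, nuclei stained with Hoechst, and PNC-positive cells counted.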
HPGD block – qHTS Assay for Inhibitors of HPGD (15-Hydroxyprostaglandin Dehydrogenase); 4.3% of 150,000 active; purified HPGD, NADH fluorescence kinetic, PGE2 substrate; Potency, µM, hits mostly inhibitors; AID 894, 2007; 15-hydroxyprostaglandin dehydrogenase [NAD(+)] (Homo sapiens), P15428
Target sequence (P15428 whole entry, looked up): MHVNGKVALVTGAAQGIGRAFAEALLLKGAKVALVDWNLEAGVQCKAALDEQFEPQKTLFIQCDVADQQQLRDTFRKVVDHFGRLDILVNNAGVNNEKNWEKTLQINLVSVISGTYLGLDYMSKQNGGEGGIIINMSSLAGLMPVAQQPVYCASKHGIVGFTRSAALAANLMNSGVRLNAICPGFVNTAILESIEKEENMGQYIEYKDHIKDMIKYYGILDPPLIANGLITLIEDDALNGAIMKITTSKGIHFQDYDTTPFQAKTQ
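20 nM HPGD preincubated 15 min at room temperature with compound in 50 mM Tris-HCl pH 8, 0.01% Tween 20. Started with 1 mM NAD+ and 30 uM prostaglandin E2; NADH fluorescence (360/450 nm) read 5 times over 30-s intervals, last minus first.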
Large screens that a line does not name were inactive; ! = a repeat was not active. Unless noted, the call rests on the fitted dose curve; in most records, active means well fitted inhibition curve with a large enough effect (not every such curve was filed as active); inconclusive means small, poorly fitted or top-dose-only effect, or another doubt; inactive means no such curve, though single readings can be large or run the other way.

CCCCC#Cc1ccccc1CC(=O)Nc1ccccc1	JMJD2E inh inconclusive, PNC assembly inh -119
O=C(O)CSCc1cccc2ccccc12	none (no result: JMJD2E inh, PNC assembly inh)
NS(=O)(=O)c1cc(C(=O)N=Nc2c(O)[nH]c3ccccc23)ccc1Cl	none (no result: PNC assembly inh, HPGD block)
C/C(=N\NC(=O)c1cccc(N/N=C(\C)c2ccccc2)c1)c1ccccc1	ALDH1A1 inh 12µM, PNC assembly inh inconclusive, HPGD block inconclusive
Cc1ccc(C2C3=C(CCCC3=O)Nc3[nH]c(=S)[nH]c(=O)c32)cc1 (configuration not stated)	ALDH1A1 inh inconclusive, JMJD2E inh inconclusive, HPGD block 10µM
Cc1cccc(N2CCN(C(=O)c3ccncc3)CC2)c1C	none
O=C(Nc1nnc(-c2ccco2)s1)c1ccccc1	ALDH1A1 inh 25µM, JMJD2E inh inconclusive
O=C(O)CN(C1CCCCC1)S(=O)(=O)c1ccc(F)cc1	none (no result: PNC assembly inh, HPGD block)
COc1ccc(OC)c(NC(=O)C(C)Oc2ccc(Br)cc2)c1 (configuration not stated)	none (no result: PNC assembly inh, HPGD block)
Cn1cnnc1SCC(=O)Nc1ccc2nc(SCc3ccccc3F)sc2c1	ALDH1A1 inh 13µM
COc1cccc(CN2CCN(Cc3ccc(O)cc3)CC2CCO)c1 (configuration not stated)	none (no result: PNC assembly inh, HPGD block)
COc1ccc(C(=O)Nc2nnc(-c3ccco3)s2)cc1	HPGD block inconclusive
Cc1sc(NC(=O)c2ccccc2)c(C(=O)c2ccccc2)c1C	ALDH1A1 inh 5µM, HPGD block 3.5µM
Clc1cccc(Cl)c1CSc1nnc(CN2CCOCC2)n1-c1ccccc1	none
O=C(Nc1ccccc1)NC1CCN(Cc2nnnn2C2CCCCC2)CC1	ALDH1A1 inh 14.1µM
C/C(=N/O)c1ccccn1	JMJD2E inh 17.8µM (no result: PNC assembly inh, HPGD block)
c1ccc(N2CCN(Cc3nnnn3C3CCCCC3)CC2)cc1	ALDH1A1 inh 28.2µM
COc1ccc(C2C(C(=O)c3sc(C)nc3C)=C(O)C(=O)N2CCN(C)C)cc1OC (configuration not stated)	ALDH1A1 inh inconclusive, PNC assembly inh -122
Cn1c(NC(=O)CCc2ccccc2)cc(=O)n(C)c1=O	ALDH1A1 inh inconclusive
N[C@@H](CSCc1ccc(I)cc1)C(=O)O	none (no result: JMJD2E inh, PNC assembly inh)
CCN(CC)C(=O)C1CCN(Cc2ccc(Br)cc2)CC1	ALDH1A1 inh inconclusive, JMJD2E inh inconclusive
COc1ccc2[nH]c(=O)c(CN(Cc3nnnn3Cc3ccccc3)CC3CCCO3)cc2c1 (configuration not stated)	ALDH1A1 inh inconclusive, JMJD2E inh inconclusive
Cc1ccc(O)c(C(=O)c2cnc3c(c2)COc2ccccc2-3)c1	ALDH1A1 inh inconclusive, PNC assembly inh inconclusive, HPGD block 13µM
NC(=S)N/N=C/c1coc2c(ccc3ccccc32)c1=O	ALDH1A1 inh 2.2µM
CCCOc1ccc(N2C(=O)CC(NNC(=O)c3ccc(COc4ccccc4)o3)C2=O)cc1 (configuration not stated)	ALDH1A1 inh inconclusive
Cc1n[nH]c(=S)n1/N=C/c1cccc(OCc2ccccc2)c1	none (no result: PNC assembly inh, HPGD block)
O=C(Cc1nnc(NC(=O)Nc2ccccc2F)s1)NCc1ccccc1	none (no result: ALDH1A1 inh, PNC assembly inh, HPGD block)
CC1CCCC(NC(=O)COC(=O)/C=C/c2ccc(S(=O)(=O)N3CCOCC3)cc2)C1C (configuration not stated)	none (no result: ALDH1A1 inh, PNC assembly inh, HPGD block)
CCO[C@H]1OC(C(=O)Nc2ccccc2)=C[C@@H](C)[C@@H]1CCCO	none (no result: PNC assembly inh, HPGD block)
CC(=O)/C=C1/C(=O)Nc2ccccc21	ALDH1A1 inh 3.2µM (no result: PNC assembly inh, HPGD block)
O=C(CCn1c(=O)c2ccccc2n(Cc2ccccc2)c1=O)NCc1ccc2c(c1)OCO2	none
O=C(OCC(=O)N1CCc2ccccc21)c1c2c(nc3ccccc13)CCCC2	PNC assembly inh -110 (no result: HPGD block)
CC(NC(=O)COc1ccccc1-c1ccccc1)c1ccccc1 (configuration not stated)	none
CN(C)CCOC(=O)NCC12CC3CC(CC(C3)C1)C2	none (no result: ALDH1A1 inh, PNC assembly inh, HPGD block)
CCCCN=C1NN=C(c2ccc(C)c(C)c2)CS1	ALDH1A1 inh 20µM, JMJD2E inh inconclusive (no result: PNC assembly inh, HPGD block)
Cc1ccc(NC(=O)c2ccco2)c(NC(=O)C2CCCO2)c1 (configuration not stated)	none (no result: PNC assembly inh, HPGD block)
O=C1CN(C(=O)CSc2nc(-c3ccc(Cl)cc3)cs2)c2ccccc2N1	PNC assembly inh -113, HPGD block 13µM
CC(C)(C)N/N=C/c1cc(Cl)cc([N+](=O)[O-])c1O	none
CC(C)Oc1cc(N)c(Cl)cc1Cl	none (no result: PNC assembly inh, HPGD block)
CCCOc1ccc(N2C(=O)CC(N3CCOCC3)C2=O)cc1 (configuration not stated)	ALDH1A1 inh 25µM, PNC assembly inh inconclusive
Cc1cc2n(n1)SC(Nc1cc(Cl)ccc1Cl)N2 (configuration not stated)	ALDH1A1 inh 3.5µM, PNC assembly inh -100
COc1ccc(-c2cc(N)n(S(=O)(=O)c3ccc(C)cc3)n2)c(OC)c1	ALDH1A1 inh inconclusive, JMJD2E inh inconclusive, PNC assembly inh -91.4
CC(=O)c1ccc(NC(=O)c2ccc3nc(-c4ccco4)c(-c4ccco4)nc3c2)cc1	ALDH1A1 inh 3.2µM, JMJD2E inh inconclusive, HPGD block inconclusive
O=C(CSc1nnnn1Cc1ccccc1)Nc1ccccc1	none (no result: ALDH1A1 inh, PNC assembly inh, HPGD block)
O=C(COC(=O)C1CC1)c1c[nH]c2ccccc12	PNC assembly inh -80
O=C(Cn1nnc2ccccc21)NNC(=O)c1ccccc1	none (no result: ALDH1A1 inh, PNC assembly inh, HPGD block)
CCc1ccc(NC(=S)NC2CCN(Cc3ccccc3)CC2)cc1	ALDH1A1 inh 20µM
O[C@@H](c1cc([C@@]23C[C@H]4CC[C@@H]2C[C@H](C4)C3)nc2c(Cl)cc(Cl)cc12)C1CCCCN1 (some centres not stated)	none (no result: JMJD2E inh, PNC assembly inh)
CC(C)C[C@H](NC(=O)C1(c2ccccc2)CCN(C(=O)[C@H]2CSCN2C(=O)OC(C)(C)C)CC1)C(=O)O	PNC assembly inh -114
COC(=O)c1ccc(S(=O)(=O)NC(C)(C)C)n1C	none (no result: ALDH1A1 inh, PNC assembly inh, HPGD block)
CCCOc1ccccc1-c1nc2n[nH]nc2c(=O)[nH]1	ALDH1A1 inh 20µM!, HPGD block 8.9µM (no result: PNC assembly inh)
O=c1c2ccccc2nc(-c2ccccc2)n1CCN1CCOCC1	ALDH1A1 inh 13µM
CCOC(=O)N1CCN(S(=O)(=O)c2ccc(OCC)c3ccccc23)CC1	ALDH1A1 inh inconclusive, JMJD2E inh inconclusive, HPGD block 28µM
Cc1nnc(Nc2ccc(C(=O)N3CCOCC3)cc2)c2ccccc12	HPGD block 15.8µM
Cc1ccc(OC(=O)COc2ccccc2C)c(-n2nc3ccccc3n2)c1	ALDH1A1 inh 31.6µM, HPGD block inconclusive
CC(=O)Nc1ccc(N2C(=O)CC(N3CC(C)OC(C)C3)C2=O)cc1 (configuration not stated)	ALDH1A1 inh 7.9µM
N#C/C(=C\c1cccc(O)c1)C(=O)Nc1ccc2c(c1)OCCO2	none (no result: PNC assembly inh, HPGD block)
COc1cc(-c2nc3ccccc3s2)ccc1O	ALDH1A1 inh inconclusive, JMJD2E inh inconclusive, HPGD block inconclusive
COc1ccc2c(c1)CCC1C2=NN(/C(C)=C/C(C)=O)C1c1cccc(F)c1 (configuration not stated)	ALDH1A1 inh 28µM (no result: PNC assembly inh, HPGD block)
CCCc1ccc(-c2cc(C(=O)NN3CCOCC3)c3ccccc3n2)cc1	JMJD2E inh inconclusive
